Counter-ions that a name gives are not always drawn. ± gives the standard deviation of the averaged measurements.
Assays:
[1] = tested on: Saccharomyces cerevisiae BY4741 SeMeCo community; test: mean cell size (pixel area) (pixels); higher = larger cells; conditions: 10 µM; 24 h; SM minimal medium
Procedure, shortened: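 The test system was a fluorescent Saccharomyces cerevisiae BY4741 community with four plasmids, each restoring one auxotrophy and carrying a fluorescent marker. Cells were grown for 24 h in SM medium with drug at a final 10 µM in 384-well plates, then fixed with paraformaldehyde and imaged by automated confocal microscopy for Harmony analysis of mean cell pixel area per well. Values represent the average of 3 replicates. Same SeMeCo high-content imaging drug screen: Selleck FDA-approved drugs at 10 µM, 24 h in SM medium, 384-well plates, 3 replicates.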

[2] = tested on: Saccharomyces cerevisiae BY4741 SeMeCo community; test: z-score of subpopulation abundance vs DMSO median, subpopulation auxotrophic for M; higher = larger share of this subpopulation than in DMSO controls; conditions: 10 µM; 24 h; SM minimal medium; subpopulation (auxotrophy): M
Procedure, shortened: (§1)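 Subpopulation abundance was reported as a z-score against the median of vehicle wells. The Saccharomyces cerevisiae BY4741 community, carrying four plasmids that each restored one auxotrophy and encoded a distinct fluorescent protein, was grown 24 h in minimal SM medium in 384-well plates holding library drugs at 10 µM final. Cells were paraformaldehyde-fixed and imaged by automated confocal microscopy, with single-auxotroph fluorescent strains used for thresholds and autofluorescence correction.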

[3] = tested on: Saccharomyces cerevisiae BY4741 SeMeCo community; test: z-score of subpopulation abundance vs DMSO median, subpopulation auxotrophic for L; higher = larger share of this subpopulation than in DMSO controls; conditions: 10 µM; 24 h; SM minimal medium; subpopulation (auxotrophy): L
Procedure, shortened: as §1

[4] = tested on: Saccharomyces cerevisiae BY4741 SeMeCo community; test: z-score of subpopulation abundance vs DMSO median, subpopulation auxotrophic for LM; higher = larger share of this subpopulation than in DMSO controls; conditions: 10 µM; 24 h; SM minimal medium; subpopulation (auxotrophy): LM
Procedure, shortened: as §1

[5] = tested on: Saccharomyces cerevisiae BY4741 SeMeCo community; test: z-score of subpopulation abundance vs DMSO median, subpopulation auxotrophic for HM; higher = larger share of this subpopulation than in DMSO controls; conditions: 10 µM; 24 h; SM minimal medium; subpopulation (auxotrophy): HM
Procedure, shortened: as §1

[6] = tested on: Saccharomyces cerevisiae BY4741 SeMeCo community; test: z-score of subpopulation abundance vs DMSO median, subpopulation auxotrophic for HU; higher = larger share of this subpopulation than in DMSO controls; conditions: 10 µM; 24 h; SM minimal medium; subpopulation (auxotrophy): HU
Procedure, shortened: as §1

[7] = tested on: Saccharomyces cerevisiae BY4741 SeMeCo community; test: z-score of subpopulation abundance vs DMSO median, subpopulation auxotrophic for UM; higher = larger share of this subpopulation than in DMSO controls; conditions: 10 µM; 24 h; SM minimal medium; subpopulation (auxotrophy): UM
Procedure, shortened: as §1

[8] = tested on: Saccharomyces cerevisiae BY4741 SeMeCo community; test: z-score of subpopulation abundance vs DMSO median, subpopulation auxotrophic for HL; higher = larger share of this subpopulation than in DMSO controls; conditions: 10 µM; 24 h; SM minimal medium; subpopulation (auxotrophy): HL
Procedure, shortened: as §1

[9] = tested on: Saccharomyces cerevisiae BY4741 SeMeCo community; test: z-score of subpopulation abundance vs DMSO median, subpopulation auxotrophic for HLU; higher = larger share of this subpopulation than in DMSO controls; conditions: 10 µM; 24 h; SM minimal medium; subpopulation (auxotrophy): HLU
Procedure, shortened: as §1

[10] = tested on: Saccharomyces cerevisiae BY4741 SeMeCo community; test: z-score of subpopulation abundance vs DMSO median, subpopulation auxotrophic for HUM; higher = larger share of this subpopulation than in DMSO controls; conditions: 10 µM; 24 h; SM minimal medium; subpopulation (auxotrophy): HUM
Procedure, shortened: as §1

[11] = tested on: Saccharomyces cerevisiae BY4741 SeMeCo community; test: z-score of subpopulation abundance vs DMSO median, subpopulation auxotrophic for LUM; higher = larger share of this subpopulation than in DMSO controls; conditions: 10 µM; 24 h; SM minimal medium; subpopulation (auxotrophy): LUM
Procedure, shortened: as §1

[12] = tested on: Saccharomyces cerevisiae BY4741 SeMeCo community; test: z-score of subpopulation abundance vs DMSO median, subpopulation auxotrophic for HLUM; higher = larger share of this subpopulation than in DMSO controls; conditions: 10 µM; 24 h; SM minimal medium; subpopulation (auxotrophy): HLUM
Procedure, shortened: as §1

[13] = tested on: Saccharomyces cerevisiae BY4741 SeMeCo community; test: z-score of prototroph abundance vs DMSO median; higher = larger share of this subpopulation than in DMSO controls; conditions: 10 µM; 24 h; SM minimal medium; subpopulation (auxotrophy): Prototroph
Procedure, shortened: as §1

[14] = tested on: Saccharomyces cerevisiae BY4741 SeMeCo community; test: z-score of subpopulation abundance vs DMSO median, subpopulation auxotrophic for U; higher = larger share of this subpopulation than in DMSO controls; conditions: 10 µM; 24 h; SM minimal medium; subpopulation (auxotrophy): U
Procedure, shortened: as §1

[15] = tested on: Saccharomyces cerevisiae BY4741 SeMeCo community; test: z-score of subpopulation abundance vs DMSO median, subpopulation auxotrophic for H; higher = larger share of this subpopulation than in DMSO controls; conditions: 10 µM; 24 h; SM minimal medium; subpopulation (auxotrophy): H
Procedure, shortened: as §1

[16] = tested on: Saccharomyces cerevisiae BY4741 SeMeCo community; test: z-score of subpopulation abundance vs DMSO median, subpopulation auxotrophic for HLM; higher = larger share of this subpopulation than in DMSO controls; conditions: 10 µM; 24 h; SM minimal medium; subpopulation (auxotrophy): HLM
Procedure, shortened: as §1

[17] = tested on: Saccharomyces cerevisiae BY4741 SeMeCo community; test: z-score of subpopulation abundance vs DMSO median, subpopulation auxotrophic for LU; higher = larger share of this subpopulation than in DMSO controls; conditions: 10 µM; 24 h; SM minimal medium; subpopulation (auxotrophy): LU
Procedure, shortened: as §1

SMILES	mean cell size [1]	z-score of subpopulation abundance [2]	z-score of subpopulation abundance [3]	z-score of subpopulation abundance [4]	z-score of subpopulation abundance [5]	z-score of subpopulation abundance [6]	z-score of subpopulation abundance [7]	z-score of subpopulation abundance [8]	z-score of subpopulation abundance [9]	z-score of subpopulation abundance [10]	z-score of subpopulation abundance [11]	z-score of subpopulation abundance [12]	z-score of prototroph abundance [13]	z-score of subpopulation abundance [14]	z-score of subpopulation abundance [15]	z-score of subpopulation abundance [16]	z-score of subpopulation abundance [17]
O=C(c1ccc(F)cc1)C1CCN(CCn2c(=O)[nH]c3ccccc3c2=O)CC1 [Ketanserin]	12.33 ± 0.039	0.03	-0.47	0.46	-0.51	-0.13	-0.54	0.13	0.14	-0.47	-0.27	0.5	–	–	–	–	–
CC1(C)S[C@@H]2[C@H](NC(=O)[C@H](N)c3ccccc3)C(=O)N2[C@H]1C(=O)OCOC(=O)[C@@H]1N2C(=O)C[C@H]2S(=O)(=O)C1(C)C [Sultamicillin Tosylate]	12.28 ± 0.1	0.72	–	-0.09	0.76	0.19	0.25	–	-0.45	0.26	-0.41	–	-0.54	0.67	-0.32	-0.09	–
CCn1cc(C(=O)O)c(=O)c2cnc(N3CCNCC3)nc21 [Pipemidic acid]	–	0.72	–	0.15	0.81	-0.06	0.86	0.01	-0.49	0.55	0.73	0.28	-0.62	0.77	-1.07	-0.37	–
CN1CCC(=C2c3ccccc3CCc3sccc32)CC1 [Pizotifen Malate]	12.5 ± 0.16	0.26	–	-0.03	-0.03	-0.33	-0.43	0.05	0.5	-0.14	-0.55	0.16	0.02	-0.76	–	0.21	–
COc1cc(/C=C/C(=O)N2CCN(CC(=O)N3CCCC3)CC2)cc(OC)c1OC [Cinepazide maleate]	12.6 ± 0.14	–	-1.17	–	-0.1	0.48	0.61	-0.2	0.11	–	-0.41	-0.53	-0.19	1.16	-0.51	-0.01	0.47
NC12CC3CC(CC(C3)C1)C2 [Amantadine HCl]	–	–	-0.67	-0.26	–	-0.11	-0.27	-0.19	-0.31	-0.08	-0.72	-0.01	0.23	0.19	-0.11	-0.47	-0.18
Cc1c(OCC(F)(F)F)ccnc1C[S+]([O-])c1nc2ccccc2[nH]1 (stereo not given) [Lansoprazole]	–	–	–	1.16	-0.45	0.54	-1.1	2.01	0.76	-0.3	1.02	–	-0.04	-0.71	–	0.03	-0.54
CO[C@H]1C[C@@H]2CC[C@@H](C)[C@@](O)(O2)C(=O)C(=O)N2CCCC[C@H]2C(=O)O[C@H]([C@H](C)C[C@@H]2CC[C@@H](OC(=O)C(C)(CO)CO)[C@H](OC)C2)CC(=O)[C@H](C)/C=C(\C)[C@@H](O)[C@@H](OC)C(=O)[C@H](C)C[C@H](C)/C=C/C=C/C=C/1C	14.17 ± 0.036	–	-0.9	5.51	23.9	28	11.2	–	28	28.7	14.2	31.6	-18.4	3.43	13.5	21.4	–
COc1cccc(-c2c(C)n(Cc3c(F)cccc3C(F)(F)F)c(=O)n(C[C@H](NCCCC(=O)O)c3ccccc3)c2=O)c1F [Elagolix Sodium]	12.5 ± 0.27	–	-0.55	-0.38	–	0.74	-0.27	–	-0.37	0.12	-0.77	-0.29	0.61	0.24	1.38	–	-0.52
